Records with an inconclusive call do not appear. A call without a number means that no potency is given here. Activity calls are given as the source filed them. The call rests on the fitted dose curve; in most records, active means well fitted activation curve with a large enough effect; inconclusive means small, poorly fitted or top-dose-only effect; inactive means no such curve, though single readings can be large or run the other way.
Potency means the concentration at half of the fitted maximal effect.

A short description of this test: qHTS Assay for Identifying a Potential Treatment of Ataxia-Telangiectasia: Hit Validation.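 Further: phospho-KAP1 level by AlphaLISA as a proxy for ATM-like kinase activity.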 The conditions noted are these: Ataxia-telangiectasia cell-based hit validation qHTS, in ATM-null A-T patient fibroblasts; series mostly up to 76.9 µM. Summed up: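 KAP-1 phosphorylation was read by AlphaLISA as a measure of ATM-like activity in ATM-null F2112 fibroblasts. Compounds spanned up to 76.7 uM final, with 60 min exposure at 37C and a 6 hr detection incubation at 25C.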
In general terms: In qHTS, concentration-response curves come from the screen itself.
Take `CN(C)Cc1ccc(F)cc1Sc1cc(Cl)ccc1Cl`: the Potency entry is “inactive”. Consider `Cn1cc(/C=N/NC(N)=S)c2ccccc21`, for which the Potency entry was “inactive”. As to `CC1Cc2ccccc2N1C(=O)CSc1nnnn1-c1ccc2c(c1)OCCO2` (stereo unspecified), the Potency entry was “inactive”. For `O=C1/C(=C/c2ccc(N3CCOCC3)o2)SC(=Nc2ccccc2)N1CCc1c[nH]c2ccccc12`, the Potency entry was “inactive”.

As for `CC(C)(C=O)C1=CC(=O)c2ccccc2C1=O`, the Potency is 20.7 µM (active). To `O=C(c1ccc(F)cc1)N1CCC(c2ccccc2)C1` (stereo unspecified) belongs “inactive”; to `Oc1cccc(NC(=S)N=Nc2c(O)[nH]c3ccccc23)c1`, “inactive”; to `CN(C)C(=O)c1nc2ccc(Cl)cn2c1CNCc1cccc(OC(F)(F)F)c1`, “inactive”.

As for `COc1cc(CCC(C)NCc2ccccc2)ccc1O` (stereo unspecified), the Potency entry was “inactive”. Turning to `COc1ccc(C2/C=C\CN(S(=O)(=O)c3ccc4ccccc4c3)CC(=O)N2Cc2ccc(F)cc2)cc1` (stereo unspecified), the Potency is 29.2 µM (active). As to `O=C(OCCc1cc2ccccc2c(=O)o1)c1cccc(Br)c1`, the Potency entry was “inactive”. Consider `CCn1c(SCc2cccc(F)c2)nnc1-c1ccncc1`, for which the Potency entry is “inactive”. In the case of `C[C@H](NC(=O)OC(C)(C)C)C(=O)NCC1CCC(C(=O)N[C@@H](Cc2ccccc2)C(=O)O)CC1` (stereo partly specified) it was “inactive”; in that of `OC(COC(c1ccc(F)cc1)c1ccc(F)cc1)CN1CCCC1` (stereo unspecified), “inactive”; in that of `O=C(C[n+]1ccc2c(c1)nnn2-c1ccccc1)c1ccc(Cl)cc1`, “inactive”.

On to `CCNC(=S)N(CCc1c(C)[nH]c2ccccc12)Cc1cccnc1`, for which the Potency result was “inactive”. Take `C=C(C)n1c(=O)n(Cc2ccccc2C)c2ccccc21`: the Potency entry is “inactive”.

For `CC(C)CNS(=O)(=O)c1cc(C(=O)O)c(Cl)cc1Cl`, the Potency result is “inactive”.

As to `CC(C)CN(CC(C)C)C(=O)c1cc2c(=O)n3ccccc3nc2s1`, the Potency result is “inactive”. On to `COc1ccc(N2CCN(C(=O)c3cc4cc(Cl)ccc4[nH]3)CC2)cc1`, for which the Potency result is “inactive”.

As to `Cn1c(=O)oc2cc(S(=O)(=O)N3CCc4ccccc43)ccc21`, the Potency result is “inactive”. Consider `CC(C)(C)NC(=O)c1cccc2c1-c1ccccc1C2=O`, for which the Potency entry was “inactive”. As for `CCn1c(N2CCN(CC(=O)c3c[nH]c4ccccc34)CC2)nc2c1c(=O)[nH]c(=O)n2C`, the Potency result is “inactive”. Take `CCOc1cccc(/C=C/c2ccc3cccc(O)c3n2)c1OC`: the Potency is 32.8 µM (active). In the case of `CNC(=S)N(CCc1c(C)[nH]c2ccc(Cl)cc12)Cc1cccnc1` it was “inactive”. In the case of `CCOC(=O)c1ccccc1NC(=O)c1ccc2nc[nH]c2c1`, the Potency result was “inactive”.

On to `O=C(COc1ccccc1Cl)NCCCNC(=O)c1cnccn1`, for which the Potency result is “inactive”.

With `CC(C)C1CC(CCN)(c2ccccc2)CCO1` (stereo unspecified), the Potency entry was “inactive”. In the case of `CCCN1CN(c2ccccc2)C(=S)N(c2ccccc2)C1` it was “inactive”; in that of `CCN1CCN(c2oc(COc3ccc(Cl)cc3)nc2C#N)CC1`, “inactive”.

Regarding `O=C(c1nn2c(C(F)(F)F)cc(-c3ccc(F)cc3)nc2c1Cl)N1CCOCC1`, the Potency entry was “inactive”.

For `COc1ccc(Oc2ncnc3c2oc2ccc(Br)cc23)cc1`, the Potency result is “inactive”.

For the molecule `O=C1C2C3C=CC(CC3)C2C(=O)N1c1cccc(Br)c1` (stereo unspecified), the Potency result was “inactive”. In the case of `COC(=O)c1ccc2[nH]c3cccc(/C(=C/c4ccccc4)c4ccccc4)c3c2c1` it was “inactive”. To `O=C(O)CCC(=O)NN1C(=O)c2ccccc2NC1c1ccco1` (stereo unspecified) belongs “inactive”; to `COc1cc(/C=N/NC(=O)c2c(C)nc3ccc(Cl)cn23)cc(OC)c1OC`, “inactive”.

Values taken from PubChem BioAssay AID493192 (National Center for Advancing Translational Sciences (NCATS), 2011).
